Hits are enriched below; roughly 15% of the tested compounds scored in any of these assays.
TDP1 cell noCPT: qHTS for Inhibitors of human tyrosyl-DNA phosphodiesterase 1 (TDP1): qHTS in cells in absence of CPT | DT40 Tdp1-/- hTDP1 cells, no CPT, ATP luminescence, 48 h | Potency, µM (top dose mostly 46.2 µM), usual class: inhibitors | 420,000 compounds, 15% hits | AID 686978, 2013; further: nearly all actives have a fitted effect of over 55% in size
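Readout: luminescence from CellTiter-Glo after 30 min in the dark at RT. Cells: DT40 Tdp1-/- with stable hTDP1, 400/well. Exposure: compounds alone, ≥48 hr, 37 °C.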
RORg inh: ROR gamma (mouse) transcription inhibition. P51450. AID 2551. Drosophila S2 Gal4-RORgamma UAS-luciferase reporter, 20 h. Potency, µM (series often up to 53.6 µM), usual class: inhibitors. 310,000 compounds, 5.4% hits; further: nearly all actives have a fitted effect of over 60% in size
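ROR gamma transcriptional activity was tracked as Gal4-UAS luciferase output in stably transfected Drosophila Schneider cells, with compound added 1 hr before 700 uM copper sulfate induction and a 20 hr ambient-temperature incubation.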
VP16 counter: Gal4-VP16 reporter inhibition counter-screen | Drosophila S2 Gal4-VP16 UAS-luciferase, luminescence, 20 h | Potency, µM (doses to about 53.6 µM), hits mostly inhibitors | 310,000 compounds, 3.5% hits | AID 2546;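 further: Gal4-VP16 expression switched on by copper sulfate through the metallothionein promoter; nearly all actives have a fitted effect of over 50% in size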
TDP1 cell CPT: DT40-hTDP1 cell growth loss with CPT; chicken DT40 Tdp1-/-;hTDP1 cells + 20 nM CPT, ATP luminescence, 48 h; Potency, µM (series often up to 46.2 µM), most hits filed as inhibitors; 420,000 compounds, 12% hits; further: nearly all actives have a fitted effect of over 55% in size
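Chicken DT40 Tdp1-/- cells complemented with human TDP1, 400 cells/well, exposed to compounds plus 20 nM camptothecin for at least 48 h at 37 C; viability read as ATP content by CellTiter-Glo luminescence.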
ELG1 DNA repair: blocks ELG1-dependent DNA repair in HEK293T cells | HEK293T ELG1-luciferase reporter, luminescence, 16 h; DNA damage induced by 5-fluorouridine | AID 504467 | Potency, µM (doses to about 46.1 µM), most hits filed as inhibitors | 330,000 compounds, 2.3% hits; further: nearly all actives have a fitted effect of over 55% in size
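In this reporter screen, reduction of luminescence relative to DMSO vehicle indicated activity. Compounds and 5-fluorouridine were added together to 2,000 cells per well, incubated for 16 hr at 37 °C, then developed with ONE-Glo.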
ALOX12 inh: ALOX12 (human) lipoxygenase inhibition; P18054; Potency, µM (highest dose often 108 µM), most hits filed as inhibitors; 580,000 compounds, 1.1% hits; AID 1671190; purified 12hLO, xylenol orange hydroperoxide absorbance
Target sequence (P18054 whole entry, looked up): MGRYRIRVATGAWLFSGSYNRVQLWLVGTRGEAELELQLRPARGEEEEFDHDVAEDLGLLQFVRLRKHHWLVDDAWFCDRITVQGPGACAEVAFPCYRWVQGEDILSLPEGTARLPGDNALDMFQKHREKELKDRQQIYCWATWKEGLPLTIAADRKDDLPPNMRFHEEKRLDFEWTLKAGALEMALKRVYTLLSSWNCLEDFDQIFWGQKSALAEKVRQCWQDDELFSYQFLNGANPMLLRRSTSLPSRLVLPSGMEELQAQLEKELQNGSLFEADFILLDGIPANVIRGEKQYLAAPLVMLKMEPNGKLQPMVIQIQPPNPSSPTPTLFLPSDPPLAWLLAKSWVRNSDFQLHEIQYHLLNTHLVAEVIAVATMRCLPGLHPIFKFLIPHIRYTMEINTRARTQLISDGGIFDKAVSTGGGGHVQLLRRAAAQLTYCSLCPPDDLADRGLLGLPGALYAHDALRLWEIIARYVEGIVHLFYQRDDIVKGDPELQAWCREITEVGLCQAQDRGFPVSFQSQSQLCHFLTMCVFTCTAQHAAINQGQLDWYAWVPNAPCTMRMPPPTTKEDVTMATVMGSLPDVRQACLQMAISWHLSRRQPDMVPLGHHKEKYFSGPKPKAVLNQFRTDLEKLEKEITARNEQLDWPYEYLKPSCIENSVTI
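Purified human 12hLO at 150 nM in 25 mM Hepes, 0.01% Triton X-100, pH 7.0, preincubated 15 min at room temperature with compound. Reaction started with 40 uM arachidonic acid, 30 min at room temperature. Hydroperoxide measured by Fe-xylenol orange, 573/405 nm absorbance ratio.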
Of the large screens only hits and unclear results are named; the others gave an inactive call. The call rests on the fitted dose curve; in most records, active means well fitted curve in the direction sought with a large enough effect; inconclusive means small, poorly fitted or top-dose-only effect, or another doubt; inactive means no such curve, though single readings can be large; an effect the other way counts as inactive or inconclusive.

Cc1cccc(NC(=S)NCC(C)CSc2ccc(Cl)cc2)c1 (configuration not stated)	TDP1 cell noCPT 16µM, RORg inh 3.2µM, VP16 counter 5.6µM, TDP1 cell CPT inconclusive, ELG1 DNA repair inconclusive, ALOX12 inh 32µM
CC(=O)Nc1ccc(/C=C(/C#N)C(=O)C(C)(C)C)cc1	none (no result: TDP1 cell noCPT, RORg inh, VP16 counter, TDP1 cell CPT, ELG1 DNA repair)
O=C(CN1CCN(C/C=C/c2ccccc2)CC1)NCc1ccc(Cl)cc1	TDP1 cell noCPT 4.6µM, TDP1 cell CPT 5.8µM, ELG1 DNA repair inconclusive
COc1ccc(NC(=O)COc2ccccc2)cc1Cl	ELG1 DNA repair inconclusive
CCCCSc1nnc(CNC(=O)C23CC4CC(CC(C4)C2)C3)n1Cc1ccccc1	TDP1 cell noCPT 14.6µM, RORg inh inconclusive, VP16 counter inconclusive, TDP1 cell CPT 16.4µM
C/C=C/c1ccc(OCC(=O)OCC(=O)c2ccc3c(c2)OCO3)c(OC)c1	none (no result: TDP1 cell noCPT, RORg inh, VP16 counter, TDP1 cell CPT, ELG1 DNA repair)
CCNC(=S)NCc1ccco1	none
CN1CC(=O)N(C2CCCNCC2)Cc2c1ncnc2N1CCN(Cc2ccccc2)CC1 (configuration not stated)	none (no result: TDP1 cell noCPT, RORg inh, VP16 counter, TDP1 cell CPT, ELG1 DNA repair)
CC(C)n1cc(/C=C2/NC(=O)N(c3cccc(Cl)c3)C2=O)c2ccccc21	TDP1 cell noCPT inconclusive, RORg inh inconclusive, TDP1 cell CPT 26µM, ELG1 DNA repair inconclusive
Cc1nc2n(c(=O)c1C)CN(CCN1CCOCC1)CN2c1cccc(C(F)(F)F)c1	none (no result: TDP1 cell noCPT, RORg inh, VP16 counter, TDP1 cell CPT, ELG1 DNA repair)
COc1ccc2nc(C)c(C(=O)NC3CCCCCC3)cc2c1	none (no result: TDP1 cell noCPT, RORg inh, VP16 counter, TDP1 cell CPT, ELG1 DNA repair)
Cc1ccc(OCc2nnc(SCc3cc(=O)[nH]c4ccccc34)n2-c2ccccc2)cc1	TDP1 cell noCPT 23.1µM, RORg inh inconclusive, TDP1 cell CPT inconclusive, ELG1 DNA repair inconclusive
COc1ccc(Cl)cc1NC(=O)CN1CCN(S(=O)(=O)N2CCC(C)CC2)CC1	TDP1 cell noCPT inconclusive, ELG1 DNA repair inconclusive
CCCCCCCCCCCC(=O)N/N=C\CC(C)C	none (no result: TDP1 cell noCPT, RORg inh, VP16 counter, TDP1 cell CPT, ELG1 DNA repair)
CSc1cc(-c2ccc(Cl)cc2)c(C(=O)NN)s1	TDP1 cell noCPT inconclusive, RORg inh 11.2µM, VP16 counter inconclusive
CN(C)C(=O)c1ccc(-c2ccc3ncnc(NCc4ccccc4)c3c2)cc1	TDP1 cell noCPT inconclusive, TDP1 cell CPT inconclusive, ALOX12 inh inconclusive (no result: ELG1 DNA repair)
CCC(=C/c1ccccc1)/C=N/O	none (no result: TDP1 cell noCPT, RORg inh, VP16 counter, TDP1 cell CPT, ELG1 DNA repair)
Cc1ccc(-c2nc3scc(CCNS(=O)(=O)c4ccc(F)c(C)c4)n3n2)cc1	TDP1 cell noCPT 21µM, TDP1 cell CPT inconclusive (no result: RORg inh, VP16 counter, ELG1 DNA repair)
CC1CCN(c2ccc(-c3noc(-c4cc5ccccc5oc4=O)n3)cc2)CC1	none (no result: TDP1 cell noCPT, RORg inh, VP16 counter, TDP1 cell CPT, ELG1 DNA repair)
Cc1nn(C)c(C)c1CC(=O)Nc1nc(C(C)C)cs1	none (no result: TDP1 cell noCPT, RORg inh, VP16 counter, TDP1 cell CPT, ELG1 DNA repair)
COc1ccc(OC)c(NS(=O)(=O)c2ccc(-n3cccn3)cc2)c1	TDP1 cell noCPT 10.3µM, TDP1 cell CPT inconclusive (no result: RORg inh, VP16 counter, ELG1 DNA repair)
CC(C)c1ccc(NC(c2nnc(-c3ccccc3)o2)c2ccc(F)cc2Cl)cc1 (configuration not stated)	TDP1 cell noCPT 18.4µM, TDP1 cell CPT inconclusive (no result: RORg inh, VP16 counter, ELG1 DNA repair)
Cc1ccccc1NC(=S)NC(=O)COc1ccccc1C	RORg inh 13µM, VP16 counter inconclusive
CCCCNC(=O)COC(=O)c1c2c(nc3ccccc13)/C(=C/c1cccs1)CC2	TDP1 cell noCPT inconclusive, RORg inh inconclusive, VP16 counter inconclusive, TDP1 cell CPT 23.1µM, ELG1 DNA repair inconclusive
CCC(=O)c1ccc(N2CCN(C(=O)COc3ccc(F)cc3)CC2)c(F)c1	TDP1 cell noCPT 23.1µM, VP16 counter inconclusive, TDP1 cell CPT 20.6µM, ELG1 DNA repair inconclusive
COc1cccc(-c2cncnc2NCc2cccnc2)c1	ALOX12 inh inconclusive (no result: ELG1 DNA repair)
Cc1ccoc1C(=O)OCc1cccc(C#N)c1	none (no result: TDP1 cell noCPT, RORg inh, VP16 counter, TDP1 cell CPT, ELG1 DNA repair)
CN(Cc1ccccc1)C(=O)c1[nH]cnc1C(=O)NC1CCN(C(=O)OC(C)(C)C)CC1	TDP1 cell noCPT inconclusive, TDP1 cell CPT 21µM, ELG1 DNA repair inconclusive (no result: RORg inh, VP16 counter)
O=C(NCCCN1CCN(c2ccc(F)cc2)CC1)C1COc2ccccc2C1 (configuration not stated)	TDP1 cell noCPT inconclusive, TDP1 cell CPT 23µM (no result: RORg inh, VP16 counter, ELG1 DNA repair)
Cn1c(=O)c([N+](=O)[O-])c(NCC(O)c2ccccc2)c2ccccc21 (configuration not stated)	TDP1 cell noCPT 18.4µM, TDP1 cell CPT inconclusive
C(=N\NC(=Nc1ccccc1)c1ccccn1)/c1ccccn1	TDP1 cell noCPT 10µM, RORg inh 3.2µM, VP16 counter 3.2µM, TDP1 cell CPT 10µM, ELG1 DNA repair inconclusive
COc1ccc(-c2nc3scc(CCNS(=O)(=O)c4ccc(Oc5ccccc5)cc4)n3n2)cc1	TDP1 cell noCPT inconclusive (no result: RORg inh, VP16 counter, ELG1 DNA repair)
CN(C)S(=O)(=O)c1cccc(NC(=O)c2ccc3nccnc3c2)c1	TDP1 cell noCPT 23.1µM, RORg inh inconclusive, TDP1 cell CPT 13µM, ELG1 DNA repair inconclusive

Screens deposited in PubChem by National Center for Advancing Translational Sciences (NCATS).
